Bioassay records from PubChem.
hgDAF12 agonist: hgDAF-12 agonism, primary luciferase screen. activation, % at 6.8 µM. HEK293 GAL4-hgDAF12 UAS-luciferase reporter, agonist luminescence; normalized to butyrate control. hit rate 1.8% among 370,000;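 active = activation above a cutoff set at the mean of all screened compounds plus 3 SD, cut at about 10% in these data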
FXN GAA850 act: activators of GAA850 frataxin (FXN) promoter; HEK293 lucGAA850 FXN promoter luciferase reporter, 24 h; percent of 10 µM SAHA response; activation, % at 6 µM; hit rate 0.56% among 360,000; AID 540364;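 active = activation above the average of all compounds screened plus 3 SD, cutoff fixed separately per campaign, cut at about 7.5% in these data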
hcDAF12 agonist: activators of H. contortus DAF-12 nuclear receptor | HEK293 hcDAF-12 lit1-tk-luc reporter, luminescence; 0% DMSO, 100% Δ7-dafachronic acid | hit rate 1.4% among 370,000 | activation, % at 6.8 µM | AID 652067;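 active = activation above the mean of all tested compounds plus 3 SD, cut at about 5.5% in these data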
ssDAF12 agonist: S. stercoralis DAF-12 activation, primary screen. HEK293 ssDAF-12/GRIP1 lit1-tk-luc reporter, luminescence; % of 3 µM dafachronic acid response. activation, % at 6.8 µM. hit rate 1% among 370,000;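 active = activation above the mean over all tested compounds plus 3 SD, cut at about 0.9% in these data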
DAX1 inh-1: blocks DAX1 repression of SF-1 activated StAR promoter; hit rate 1.1% among 370,000; HEK293T StAR-luciferase reporter, SF-1/DAX-1 repression relief; AID 652010; inhibition, % at 6.8 µM;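 active = inhibition above the mean over all tested compounds plus 3 SD, cut at about 3.6% in these data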;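 also: higher inhibition means more luminescence from relief of DAX-1 repression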
DAX1 inh-2: inhibits human nuclear receptor DAX1; P51843; HEK293 Gal4-DAX1 luciferase reporter, luminescence; inhibition, % at 6.75 µM; hit rate 0.99% among 340,000; AID 504766;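 active = inhibition above the mean over all tested compounds plus 3 SD, cut at about 4.2% in these data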;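 also: inhibition shows as a rise in luminescence from relieved DAX1 repression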
Target sequence (P51843 207-470 limits assumed): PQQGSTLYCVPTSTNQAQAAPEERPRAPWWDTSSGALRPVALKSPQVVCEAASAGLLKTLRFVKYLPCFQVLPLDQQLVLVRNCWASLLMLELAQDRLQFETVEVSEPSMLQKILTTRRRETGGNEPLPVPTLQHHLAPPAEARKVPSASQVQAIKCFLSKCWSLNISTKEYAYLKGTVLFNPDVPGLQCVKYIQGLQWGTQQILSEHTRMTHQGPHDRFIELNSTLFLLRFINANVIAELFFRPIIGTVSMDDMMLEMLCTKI
DAX1 inh confirm: confirmation of human DAX1 (NR0B1) inhibitors. shares compounds with DAX1 inh-1. HEK293T StAR-promoter luciferase reporter, SF-1/DAX-1 repression. inhibition, % at 6.8 µM. hit rate 87% among 2,400. AID 652134;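 active = inhibition above the average of every tested compound plus 3 SD, cut at about 3.8% in these data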;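 also: active compounds raise luminescence by relieving repression of the StAR reporter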
Target sequence (P51843 whole entry, looked up): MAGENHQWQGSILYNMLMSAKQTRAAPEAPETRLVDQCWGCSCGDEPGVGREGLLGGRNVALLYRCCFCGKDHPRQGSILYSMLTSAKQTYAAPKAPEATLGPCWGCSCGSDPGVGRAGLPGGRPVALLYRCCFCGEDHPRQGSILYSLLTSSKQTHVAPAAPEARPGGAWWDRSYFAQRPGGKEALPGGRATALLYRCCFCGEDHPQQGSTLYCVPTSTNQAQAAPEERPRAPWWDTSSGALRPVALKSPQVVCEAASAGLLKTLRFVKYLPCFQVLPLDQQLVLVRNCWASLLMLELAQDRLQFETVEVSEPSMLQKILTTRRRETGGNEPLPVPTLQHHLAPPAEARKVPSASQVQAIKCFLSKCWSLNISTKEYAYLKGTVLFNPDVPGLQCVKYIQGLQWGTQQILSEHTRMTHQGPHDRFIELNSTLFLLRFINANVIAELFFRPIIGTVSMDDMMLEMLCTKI
SF1 mutant ctr: nonselective inhibitor or artifact in SF-1 mutant DAX1 counter-screen. shares compounds with DAX1 inh-1. HEK293 StAR-luciferase, SF-1 AF2 mutant, luminescence. inhibition, % at 6.8 µM. hit rate 78% among 2,400;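 active = inhibition above the mean of all tested compounds plus 3 SD, cut at about 3% in these data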
LXR ag: counter-screen for hcDAF-12 agonists: agonists of human LXR-beta; activation, % at 6.8 µM; HEK293 Gal4-LXR tk-luc reporter, luminescence, 24 h; normalized: DMSO 0%, positive control 100%; shares compounds with hcDAF12 agonist; 3,400 tested, under 10 active; AID 743027;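 active = mean percent activation of the reporter above a cutoff set as the average over tested compounds plus their standard deviation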
hcDAF12 conf: hcDAF-12 agonism, confirmation assay; HEK293 hcDAF-12 lit1-tk-luc reporter, luminescence; % of Δ7-dafachronic acid response; activation, % at 6.8 µM; shares compounds with hcDAF12 agonist; hit rate 61% among 3,400;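 active = mean activation across triplicate tests above the threshold derived from the earlier primary screen, cut at about 5.5% in these data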
hgDAF12 ag: hgDAF-12 agonism, confirmation assay. shares compounds with hgDAF12 agonist. HEK293 GAL4-hgDAF12 luciferase reporter, agonist mode; percent of butyrate response. activation, % at 6.8 µM. hit rate 80% among 3,300. AID 743050;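 active = mean activation over triplicate wells above the hit cutoff derived from the earlier primary screen, cut at about 11% in these data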
LXRb DAF12 ctr: counter-screen for DAF-12 agonists: agonists of human LXR-beta | shares compounds with hgDAF12 agonist | HEK293 Gal4-LXR luciferase reporter, 24 h | activation, % at 6.8 µM | 3,300 tested, under 10 active | AID 743051;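 active = mean activation of the triplicate above a set limit carried over from the primary screen, none filed active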
Of the large screens only hits and unclear results are named; the others gave an inactive call (follow-up assays come after a bar, where shown). A selection: hits, their analogues and other compounds. The true share with any hit is near 4.5%.

COC(=O)[C@]12C[C@H](CC(=O)NCC3CCCCC3)C(=O)N(Cc3ccc(Cl)cc3Cl)C1=C[C@H](C(C)(C)C)O[C@@H]2C	none (no result: FXN GAA850 act, DAX1 inh-2)
O=C(NCc1ccncc1)c1ccc2nc(Cc3ccccc3F)oc2c1	none
COc1ccc(CN2C(C(=O)NC3CCCC3)CSCCS2(=O)=O)cc1 (configuration not stated)	none (no result: FXN GAA850 act, DAX1 inh-2)
CCC(=O)Nc1cccc(-c2ccc(N3CCCCC3)nn2)c1	hgDAF12 agonist 14, hcDAF12 agonist 5.9, DAX1 inh-1 15 | DAX1 inh confirm 10 | SF1 mutant ctr 4.7 | hgDAF12 ag 15 | LXRb DAF12 ctr inactive
O=c1c(-c2ccco2)nc2ccccc2n1C(c1ccccc1)c1nc2ccccc2[nH]1 (configuration not stated)	hgDAF12 agonist 16, DAX1 inh-1 4.7 (no result: FXN GAA850 act, DAX1 inh-2) | DAX1 inh confirm inactive | SF1 mutant ctr inactive | hgDAF12 ag inactive | LXRb DAF12 ctr inactive
COC(=O)[C@]12C[C@H](CC(=O)NCCCCc3ccccc3)C(=O)N(CCc3ccc(OC)c(OC)c3)C1=C[C@H](COCc1ccccc1)O[C@@H]2C	none (no result: FXN GAA850 act, DAX1 inh-2)
CCCc1cc(C(=O)Nc2ccc(C)cc2)no1	hgDAF12 agonist 17, hcDAF12 agonist 6.2, DAX1 inh-1 5.2 | DAX1 inh confirm 8.7 | SF1 mutant ctr 7.3 | hgDAF12 ag 13 | LXRb DAF12 ctr inactive
COc1ccc(CNc2nc3ccccc3n2C)c(OC)c1	hgDAF12 agonist 13.3, DAX1 inh-1 6.4 | DAX1 inh confirm 12.5 | SF1 mutant ctr 7.4 | hgDAF12 ag 15.2 | LXRb DAF12 ctr inactive
COc1ccc(C(=O)OC2CCN(c3ncc(C(F)(F)F)cc3Cl)CC2)cc1	none
CN1CCN(c2ccc(-c3cccc(NC(=O)COc4ccc(Cl)cc4)c3)nn2)CC1	hgDAF12 agonist 14, DAX1 inh-1 7.9 | DAX1 inh confirm 4.5 | SF1 mutant ctr inactive | hgDAF12 ag inactive | LXRb DAF12 ctr inactive
Cc1cccc(NC(=O)[C@H]2CC(=O)O[C@@H]2c2ccccc2)c1C	none (no result: FXN GAA850 act, DAX1 inh-2)
O=C(c1cnn(-c2ccccc2)c1)c1ccccc1O	hgDAF12 agonist 22.9, hcDAF12 agonist 7.9, DAX1 inh-1 6.1 | DAX1 inh confirm 13.2 | SF1 mutant ctr 7.9 | LXR ag inactive | hcDAF12 conf 7.1 | hgDAF12 ag 19.5 | LXRb DAF12 ctr inactive
CCC[C@H]1[C@@H](OC(=O)NC(CC)CC)CC[C@@]23CCCN2C(=O)CCC[C@@H]13	none (no result: FXN GAA850 act, DAX1 inh-1, DAX1 inh-2)
COC(=O)CCC(=O)N1C2=NC3=C(C(=O)N(Cc4ccc5c(c4)OCO5)C3=O)C3N(C)c4ccccc4[C@]23C[C@H]1CO (some centres not stated)	none (no result: FXN GAA850 act, DAX1 inh-2)
c1ccc(-n2cnc3cc(NCc4cccs4)ccc32)cc1	none
CC1CC(C)CN(C(=O)C2CCN(c3cncnc3)CC2)C1 (configuration not stated)	none (no result: FXN GAA850 act, DAX1 inh-2)
CCOC(=O)c1cnn(-c2nc(SC)nc3sc4c(c23)CCCC4)c1N	none
O=C(NC(=S)Nc1ncccn1)c1ccc(Cl)cc1Cl	hgDAF12 agonist 15.7, DAX1 inh-1 6.7, DAX1 inh-2 5.1 | DAX1 inh confirm 14.4 | SF1 mutant ctr 9.8 | hgDAF12 ag 14.0 | LXRb DAF12 ctr inactive
O=[N+]([O-])c1cc(Cl)ccc1-c1nc(-c2ccccc2)no1	hgDAF12 agonist 25, hcDAF12 agonist 11, ssDAF12 agonist 4.0, DAX1 inh-1 4.7, DAX1 inh-2 4.5 | DAX1 inh confirm 14 | SF1 mutant ctr 7.7 | LXR ag inactive | hcDAF12 conf 9.9 | hgDAF12 ag 18 | LXRb DAF12 ctr inactive
CSc1ccc(/C=N/NC(=O)c2sccc2C)cc1	hgDAF12 agonist 15.7, hcDAF12 agonist 7.1, ssDAF12 agonist 1.7, DAX1 inh-1 5.8 | DAX1 inh confirm 16.0 | SF1 mutant ctr 7.9 | LXR ag inactive | hcDAF12 conf 6.6 | hgDAF12 ag 23.9 | LXRb DAF12 ctr inactive
O=C(Nc1nc2c(s1)CCCC2)c1ccc2ncsc2c1	hgDAF12 agonist 16, hcDAF12 agonist 6.2, ssDAF12 agonist 1.0, DAX1 inh-1 8.0 | DAX1 inh confirm 10 | SF1 mutant ctr 3.2 | hgDAF12 ag 12 | LXRb DAF12 ctr inactive
Cc1ccc(-c2cc(C(=O)Nc3cc(C)ccc3C)[nH]n2)c(O)c1	none
Cc1ccc(C(=O)N/C(=C\c2cn(C)c3ccccc23)C(=O)NCCCN2CCOCC2)cc1	none
Cc1[nH]c2ccc(C(=O)Nc3ccncc3)cc2c1C	none
O=C(Nc1nccs1)c1cncc(Br)c1	hgDAF12 agonist 14.8, hcDAF12 agonist 7.9, DAX1 inh-1 6.3 | DAX1 inh confirm 7.6 | SF1 mutant ctr 6.3 | LXR ag inactive | hcDAF12 conf 6.0 | hgDAF12 ag 10.8 | LXRb DAF12 ctr inactive
Cc1ccc2nc(-c3ccc(NC(=O)CCN4C(=O)c5ccccc5C4=O)cc3)sc2c1	hgDAF12 agonist 16.8, hcDAF12 agonist 8.7, ssDAF12 agonist 0.9, DAX1 inh-1 5.9 | DAX1 inh confirm 15.4 | SF1 mutant ctr 4.5 | LXR ag inactive | hcDAF12 conf 8.3 | hgDAF12 ag 21.4 | LXRb DAF12 ctr inactive
Cc1nc(NC(=O)c2csc3ccccc23)sc1C	hgDAF12 agonist 23.7, hcDAF12 agonist 13.2, ssDAF12 agonist 1.5, DAX1 inh-1 5.1 | DAX1 inh confirm 11.5 | SF1 mutant ctr 5.0 | LXR ag inactive | hcDAF12 conf 9.7 | hgDAF12 ag 20.3 | LXRb DAF12 ctr inactive
Cc1ccc(OCC(O)CN2C(=O)NC(C)(C)C2=O)cc1 (configuration not stated)	none
O=C(Nc1ccccc1C(F)(F)F)c1cc(-c2ccco2)on1	none
